# Measured values reported in the supplement of paper PMC3334620.
# Over roughly 33,000 sequences, “E-score (-0.5 to 0.5)” has its median near -0.011; the highest 2% begin near 0.28. The full list was thinned out, with the highest values kept by preference.
# Target: T1, Gcr1 (UniProt P07261)
# T1 sequence: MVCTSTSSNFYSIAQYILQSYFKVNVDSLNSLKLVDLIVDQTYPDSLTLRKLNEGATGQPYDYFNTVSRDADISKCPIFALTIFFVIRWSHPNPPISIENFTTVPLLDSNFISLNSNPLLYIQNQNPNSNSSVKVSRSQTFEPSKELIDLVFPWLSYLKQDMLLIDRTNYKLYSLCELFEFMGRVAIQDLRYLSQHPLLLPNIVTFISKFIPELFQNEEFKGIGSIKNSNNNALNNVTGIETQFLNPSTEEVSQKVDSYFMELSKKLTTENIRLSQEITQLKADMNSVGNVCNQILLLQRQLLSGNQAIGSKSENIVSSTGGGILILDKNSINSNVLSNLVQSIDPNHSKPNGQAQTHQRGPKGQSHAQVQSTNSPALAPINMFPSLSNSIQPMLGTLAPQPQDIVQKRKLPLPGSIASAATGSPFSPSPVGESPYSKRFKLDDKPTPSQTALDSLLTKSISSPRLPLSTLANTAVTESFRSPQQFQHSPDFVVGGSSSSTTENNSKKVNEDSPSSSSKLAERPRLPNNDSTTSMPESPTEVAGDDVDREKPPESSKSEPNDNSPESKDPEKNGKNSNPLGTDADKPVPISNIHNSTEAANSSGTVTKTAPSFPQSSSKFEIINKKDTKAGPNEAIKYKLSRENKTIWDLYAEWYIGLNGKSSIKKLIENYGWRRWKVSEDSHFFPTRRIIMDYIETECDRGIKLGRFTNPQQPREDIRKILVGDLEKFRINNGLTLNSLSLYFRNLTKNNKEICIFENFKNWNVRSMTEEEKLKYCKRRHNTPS
# Experiment: PBM E-score (8-mer binding enrichment) (E-score (-0.5 to 0.5)); higher = stronger / more preferred TF binding
# Conditions: protein concentration: 100 nM; construct: GST-full length
# Outline: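 GST-tagged yeast TFs (full-length or DNA-binding domain) were made by PURExpress in vitro transcription/translation and applied at about 100-200 nM to universal all-10-mer Agilent arrays. The arrays were made double-stranded by primer extension, on fresh or once-stripped slides. Bound protein was detected with fluorescent anti-GST, and scans were normalised with masliner. Each ungapped eight-base word, pooled with its reverse complement, received an E-score (modified Wilcoxon-Mann-Whitney statistic) from the Universal PBM Analysis Suite.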
row,Sequence,PBM E-score
1,ACGCTGCC,0.339
2,CTCTAAGA,-0.00019
3,AGCACCCA,0.351
4,AGAACCCA,0.234
5,GCGTCTTA,0.239
6,ACGCATCC,0.311
7,CCTTCCCC,-0.122
8,CCCCAGAC,0.0344
9,TATTGCCA,0.00643
10,TGCTGGAA,0.136
11,GAAGCCCC,0.381
12,CCGTCCTA,-0.158
13,CGAGCTTA,-0.185
14,CCAGAAGA,0.187
15,AAGCTCCG,0.00534
16,TGGCACCA,0.321
17,ATAGAAGG,0.0701
18,GCGGGGCC,0.131
19,CTCAGAAA,-0.133
20,GCGCACCC,-0.0278
21,AATGGATG,0.134
22,CGGAATAA,-0.168
23,CGCTTCCG,0.291
24,ATTTTGGG,0.274
25,GACAGGAC,0.0783
26,CAGCAGCA,0.00017

row,Sequence,PBM E-score
1,CACTTCCG,0.0282
2,GATCCCCC,0.176
3,CTGGCTGC,0.35
4,CGAACCTA,-0.117
5,GATACTGC,-0.205
6,CTCACACA,0.1
7,CAGCTGCG,0.061
8,ATTAGGCA,0.00576
9,GCGGCAAC,0.0813
10,ATACGCAT,0.23
11,CTGGCTTC,0.362
12,CAAGAAGC,0.24
13,ACCCACTG,0.147
14,ATCTATGA,-0.0683
15,ATTGCCGA,-0.127
16,ACGACGCG,0.0493
17,AGCATCAC,0.00094
18,AGCTAGGA,0.0251
19,AACTGGAC,0.198
20,ATCCACTA,0.369
21,TCCCGCAA,0.0539
22,CGCTGCCG,0.175
23,AATTACAT,0.0891
24,CCACAAAA,0.282
25,AAGTGGAA,0.41
26,TCTAAGAA,0.0856

row,Sequence,PBM E-score
1,CACCAGTC,-0.02
2,AGCAGCCT,0.369
3,AGGCGAGC,-0.0288
4,TATGAAGA,0.0942
5,CTAGCTTA,-0.172
6,GCACTTCC,0.168
7,AGCTGCCA,0.385
8,TCGTCCCA,-0.0947
9,ACTTCCAA,0.303
10,ACGGCACC,0.142
11,GACTGGCC,-0.151
12,CGGGAAGC,0.317
13,CTGGATTC,0.361
14,TGAACCAA,0.022
15,CGCAACCA,0.147
16,AACTGGAA,0.342
17,CCAGGCCG,-0.117
18,AGGAGCCT,0.109
19,GTACAAAA,-0.0647
20,AGTGGATG,0.394
21,CGAACCCC,0.0243
22,CCCAGCTA,-0.0278
23,ACTTCCTG,0.319
24,CGTATGAC,0.0685
25,CACTTCCA,0.312
26,GCGCTTCA,-0.0425

row,Sequence,PBM E-score
1,CCTTCCAA,-0.0431
2,GCGCGCCA,0.0132
3,CAACCGGA,0.206
4,CTGGTTCC,0.34
5,CCCGCGAC,-0.167
6,TGGGCAAA,-0.213
7,CAAGAGCG,0.0229
8,GAAGCCAA,0.29
9,ATAGGAAG,0.414
10,ACTTCTAA,0.0859
11,ATTTGGAC,0.166
12,AAGCAGCG,0.135
13,AGGCATCC,0.387
14,GGGGGACA,0.0151
15,AAATGGTT,0.0753
16,CCACGCCG,-0.106
17,AATACAAC,0.0962
18,GTCCTGTA,0.168
19,AGTAGACG,0.302
20,CGCTCCGA,-0.0796
21,ACGGGGGC,-0.08
22,GTTCCTTA,0.0517
23,CAACTGGA,0.212
24,CTAAGGCC,0.046
25,CCCTACTA,0.0892
26,AGCTTCGG,0.17

row,Sequence,PBM E-score
1,AAATTCAG,0.169
2,AAGACTCC,0.0934
3,ATAGGATC,0.158
4,CAGGCGCC,0.361
5,TACACAGA,-0.106
6,GGGCTACC,0.302
7,GGGTGATA,0.0068
8,TCCACAAA,0.288
9,GATCTCAC,-0.257
10,CCGCTCAG,0.0454
11,ACCTGTAG,0.135
12,ATGAATCC,0.0178
13,CAAGTGGC,0.146
14,CGCGTCCC,0.0398
15,GGGTGCCA,0.414
16,AAATCTTA,0.111
17,GAATTCCA,0.369
18,AGAGCGCC,0.0412
19,TATCTCGA,-0.115
20,ATGGATTC,0.272
21,CAAGAAGA,0.354
22,CTCCCCGC,0.196
23,ATGATTTC,-0.142
24,GTCAGAAA,0.0237
25,ACTCTAAT,-0.029
26,CAACGCTG,-0.0977

row,Sequence,PBM E-score
1,CGGGTTCA,-0.204
2,ATCCCCAA,0.0543
3,TACCGTGA,0.0127
4,CTAGCTGC,0.161
5,CGACGCAC,-0.0398
6,CCCCAAGC,-0.00278
7,GGGAGCCA,0.387
8,CCACCCAC,-0.0236
9,CGGATGCA,0.0929
10,CGGGATAC,0.304
11,CTCGGCGC,0.159
12,GGCCCGCA,-0.0485
13,AAGAATAA,0.0669
14,CCTTCTAA,-0.0438
15,CATGCTAC,-0.123
16,CTGGAATA,0.259
17,CGTTCATA,-0.0211
18,AAATCGCA,-0.021
19,GGGCTCAC,-0.096
20,CCTATAGC,-0.0383
21,CCTTCCCA,0.122
22,ATCCCCGA,0.0266
23,ATTAGACG,0.295
24,AACCTAAG,-0.0759
25,CAAGCTAA,-0.177
26,CATCTTGG,-0.102

row,Sequence,PBM E-score
1,AATTCCAG,0.274
2,ACTCCCTA,-0.0517
3,CTAGTGGC,0.106
4,GCTCCGGA,0.121
5,GCGGAAGA,-0.195
6,CGGGCTGA,-0.241
7,ACCAGCCT,0.0001
8,AGAAGCTG,0.348
9,TAAGTGGA,0.287
10,AGCACCAC,0.235
11,GCGATCAC,-0.0279
12,AAGGTGCA,-0.0118
13,GCGTCCTA,0.43
14,AGATCCCA,0.265
15,GAACCGGA,0.183
16,CGGGAGCA,-0.109
17,AGGGCTCC,0.143
18,CCCTTCCA,-0.0993
19,ATACTAGA,0.0992
20,AGGCAATC,-0.245
